# Assay results as given in the supplement of paper PMC8975748.
# Where a name gives a salt, the structure may show the parent alone. ± gives the standard deviation of the averaged measurements.
# Experiments:
# [1] = tested on: Saccharomyces cerevisiae BY4741 SeMeCo community; assay: z-score of prototroph abundance vs DMSO median; higher = larger share of this subpopulation than in DMSO controls; conditions: 10 µM; 24 h; SM minimal medium; subpopulation (auxotrophy): Prototroph
# Method in brief: (§1)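 Subpopulation abundance was reported as a z-score against the median of vehicle wells. The Saccharomyces cerevisiae BY4741 community, carrying four plasmids that each restored one auxotrophy and encoded a distinct fluorescent protein, was grown 24 h in minimal SM medium in 384-well plates holding library drugs at 10 µM final. Cells were paraformaldehyde-fixed and imaged by automated confocal microscopy, with single-auxotroph fluorescent strains used for thresholds and autofluorescence correction.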
# [2] = tested on: Saccharomyces cerevisiae BY4741 SeMeCo community; assay: z-score of subpopulation abundance vs DMSO median, subpopulation auxotrophic for M; higher = larger share of this subpopulation than in DMSO controls; conditions: 10 µM; 24 h; SM minimal medium; subpopulation (auxotrophy): M
# Method in brief: as §1
# [3] = tested on: Saccharomyces cerevisiae BY4741 SeMeCo community; assay: z-score of subpopulation abundance vs DMSO median, subpopulation auxotrophic for L; higher = larger share of this subpopulation than in DMSO controls; conditions: 10 µM; 24 h; SM minimal medium; subpopulation (auxotrophy): L
# Method in brief: as §1
# [4] = tested on: Saccharomyces cerevisiae BY4741 SeMeCo community; assay: z-score of subpopulation abundance vs DMSO median, subpopulation auxotrophic for U; higher = larger share of this subpopulation than in DMSO controls; conditions: 10 µM; 24 h; SM minimal medium; subpopulation (auxotrophy): U
# Method in brief: as §1
# [5] = tested on: Saccharomyces cerevisiae BY4741 SeMeCo community; assay: z-score of subpopulation abundance vs DMSO median, subpopulation auxotrophic for H; higher = larger share of this subpopulation than in DMSO controls; conditions: 10 µM; 24 h; SM minimal medium; subpopulation (auxotrophy): H
# Method in brief: as §1
# [6] = tested on: Saccharomyces cerevisiae BY4741 SeMeCo community; assay: z-score of subpopulation abundance vs DMSO median, subpopulation auxotrophic for LU; higher = larger share of this subpopulation than in DMSO controls; conditions: 10 µM; 24 h; SM minimal medium; subpopulation (auxotrophy): LU
# Method in brief: as §1
# [7] = tested on: Saccharomyces cerevisiae BY4741 SeMeCo community; assay: z-score of subpopulation abundance vs DMSO median, subpopulation auxotrophic for LM; higher = larger share of this subpopulation than in DMSO controls; conditions: 10 µM; 24 h; SM minimal medium; subpopulation (auxotrophy): LM
# Method in brief: as §1
# [8] = tested on: Saccharomyces cerevisiae BY4741 SeMeCo community; assay: z-score of subpopulation abundance vs DMSO median, subpopulation auxotrophic for HM; higher = larger share of this subpopulation than in DMSO controls; conditions: 10 µM; 24 h; SM minimal medium; subpopulation (auxotrophy): HM
# Method in brief: as §1
# [9] = tested on: Saccharomyces cerevisiae BY4741 SeMeCo community; assay: z-score of subpopulation abundance vs DMSO median, subpopulation auxotrophic for HU; higher = larger share of this subpopulation than in DMSO controls; conditions: 10 µM; 24 h; SM minimal medium; subpopulation (auxotrophy): HU
# Method in brief: as §1
# [10] = tested on: Saccharomyces cerevisiae BY4741 SeMeCo community; assay: z-score of subpopulation abundance vs DMSO median, subpopulation auxotrophic for UM; higher = larger share of this subpopulation than in DMSO controls; conditions: 10 µM; 24 h; SM minimal medium; subpopulation (auxotrophy): UM
# Method in brief: as §1
# [11] = tested on: Saccharomyces cerevisiae BY4741 SeMeCo community; assay: z-score of subpopulation abundance vs DMSO median, subpopulation auxotrophic for HL; higher = larger share of this subpopulation than in DMSO controls; conditions: 10 µM; 24 h; SM minimal medium; subpopulation (auxotrophy): HL
# Method in brief: as §1
# [12] = tested on: Saccharomyces cerevisiae BY4741 SeMeCo community; assay: z-score of subpopulation abundance vs DMSO median, subpopulation auxotrophic for HLU; higher = larger share of this subpopulation than in DMSO controls; conditions: 10 µM; 24 h; SM minimal medium; subpopulation (auxotrophy): HLU
# Method in brief: as §1
# [13] = tested on: Saccharomyces cerevisiae BY4741 SeMeCo community; assay: z-score of subpopulation abundance vs DMSO median, subpopulation auxotrophic for HLM; higher = larger share of this subpopulation than in DMSO controls; conditions: 10 µM; 24 h; SM minimal medium; subpopulation (auxotrophy): HLM
# Method in brief: as §1
# [14] = tested on: Saccharomyces cerevisiae BY4741 SeMeCo community; assay: z-score of subpopulation abundance vs DMSO median, subpopulation auxotrophic for HUM; higher = larger share of this subpopulation than in DMSO controls; conditions: 10 µM; 24 h; SM minimal medium; subpopulation (auxotrophy): HUM
# Method in brief: as §1
# [15] = tested on: Saccharomyces cerevisiae BY4741 SeMeCo community; assay: z-score of subpopulation abundance vs DMSO median, subpopulation auxotrophic for LUM; higher = larger share of this subpopulation than in DMSO controls; conditions: 10 µM; 24 h; SM minimal medium; subpopulation (auxotrophy): LUM
# Method in brief: as §1
# [16] = tested on: Saccharomyces cerevisiae BY4741 SeMeCo community; assay: z-score of subpopulation abundance vs DMSO median, subpopulation auxotrophic for HLUM; higher = larger share of this subpopulation than in DMSO controls; conditions: 10 µM; 24 h; SM minimal medium; subpopulation (auxotrophy): HLUM
# Method in brief: as §1
# [17] = tested on: Saccharomyces cerevisiae BY4741 SeMeCo community; assay: mean cell size (pixel area) (pixels); higher = larger cells; conditions: 10 µM; 24 h; SM minimal medium
# Method in brief: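 Mean cell pixel area per well was measured in a four-plasmid fluorescent community of Saccharomyces cerevisiae BY4741, where every plasmid complements one auxotrophy and carries a fluorescent marker. Cells from an overnight preculture at OD600 = 1.0 were diluted to OD600 = 0.3 and dispensed at 70 µl into 384-well plates acoustically predosed with drug to a final 10 µM in SM medium. Incubation lasted 24 h, followed by paraformaldehyde fixation, automated confocal imaging and analysis in Harmony. Reported figures are averaged over 3 replicates. Same SeMeCo high-content imaging drug screen: Selleck FDA-approved drugs at 10 µM, 24 h in SM medium, 384-well plates, 3 replicates.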
SMILES,z-score of prototroph abundance [1],z-score of subpopulation abundance [2],z-score of subpopulation abundance [3],z-score of subpopulation abundance [4],z-score of subpopulation abundance [5],z-score of subpopulation abundance [6],z-score of subpopulation abundance [7],z-score of subpopulation abundance [8],z-score of subpopulation abundance [9],z-score of subpopulation abundance [10],z-score of subpopulation abundance [11],z-score of subpopulation abundance [12],z-score of subpopulation abundance [13],z-score of subpopulation abundance [14],z-score of subpopulation abundance [15],z-score of subpopulation abundance [16],mean cell size [17]
CCC(C)C1OC2(CCC1C)CC1CC(CC=C(C)C(OC3CC(OC)C(OC4CC(OC)C(O)C(C)O4)C(C)O3)C(C)C=CC=C3COC4C(O)C(C)=CC(C(=O)O1)C34O)O2 (centres undefined) [Ivermectin],-1.61,-0.12,-0.07,0.12,1.41,-0.12,0.26,1.17,1.39,1.13,0.26,2.13,0.72,2.99,1.28,0.72,–
CN1CCN(C2=Nc3cc(Cl)ccc3Nc3ccccc32)CC1 [Clozapine],0.32,-0.47,-0.41,0.17,-0.49,-1.03,-0.26,-0.07,-0.45,–,0.94,-0.01,-0.52,0.23,0.32,-0.29,–
COc1nc2ccc(Br)cc2cc1[C@@H](c1ccccc1)[C@@](O)(CCN(C)C)c1cccc2ccccc12 [Bedaquiline fumarate],–,-0.55,-0.13,0.97,1.1,0.86,–,–,1.44,4.1,0.4,0.68,-0.14,1.74,3.68,1.29,11.2 ± 0.16
CC(C(=O)O)c1ccc2c(c1)[nH]c1ccc(Cl)cc12 (centres undefined) [Carprofen],3.42,-2.06,-0.33,–,3.31,-3.11,–,-2.19,-2.04,-4.96,1.64,-0.81,0.84,-2.82,-1.52,–,13.82 ± 0.13
NC[C@@H]1O[C@H](O[C@H]2[C@@H](O)[C@H](O[C@@H]3[C@@H](O)[C@H](N)C[C@H](N)[C@H]3O[C@H]3O[C@H](CN)[C@@H](O)[C@H](O)[C@H]3N)O[C@@H]2CO)[C@H](N)[C@@H](O)[C@@H]1O [Neomycin sulfate],0.99,-0.79,0.21,0.07,0.56,0.11,-0.12,-1.14,-0.31,-1.35,-0.31,-0.36,-0.3,-1.64,-0.31,0.16,–
CCOc1cc(N)c(Cl)cc1C(=O)NCC1CN(Cc2ccc(F)cc2)CCO1 (centres undefined) [Mosapride],0.05,0.39,-0.65,-0.39,0.06,0.77,–,–,0.02,-0.47,-0.5,-0.42,0.45,0.4,-0.04,–,12.5 ± 0.23
CN(C)CC/C=C1/c2ccccc2Sc2ccc(Cl)cc21 [Chlorprothixene],0.08,0.73,-0.89,0.62,-1,-0.59,–,-0.62,0.13,0.34,-0.06,-0.48,-0.36,-0.32,-0.1,–,12.2 ± 0.36
CN1CCC(=C2c3ccccc3CCc3sccc32)CC1 [Pizotifen Malate],0.02,0.26,0.36,-0.76,-0.02,0.03,-0.03,-0.03,-0.33,-0.43,–,0.5,0.21,-0.14,-0.55,0.16,–
CN[C@H](CC(C)C)C(=O)N[C@H]1C(=O)N[C@@H](CC(N)=O)C(=O)N[C@H]2C(=O)N[C@H]3C(=O)N[C@H](C(=O)N[C@H](C(=O)O)c4cc(O)cc(O)c4-c4cc3ccc4O)[C@H](O)c3ccc(c(Cl)c3)Oc3cc2cc(c3O[C@@H]2O[C@H](CO)[C@@H](O)[C@H](O)[C@H]2O[C@H]2C[C@](C)(N)[C@H](O)[C@H](C)O2)Oc2ccc(cc2Cl)[C@H]1O [Vancomycin],0.81,-0.82,-0.12,-0.09,-0.2,0.08,-0.43,-0.74,-0.91,–,-0.12,-0.21,-0.2,-0.71,–,-0.03,–
Cc1cnc(NC(=O)C2=C(O)c3ccccc3S(=O)(=O)N2C)s1 [Meloxicam],1.47,-0.52,-0.61,-0.19,-0.59,-0.98,-0.94,-0.89,-0.61,–,-0.41,-1.26,-1.09,-0.88,-1.43,-0.98,–
Cc1ccnc(NS(=O)(=O)c2ccc(N)cc2)n1 [Sulfamerazine],-1.15,1.32,1.54,-0.62,0.49,0.43,0.88,2,-0.3,–,0.86,0.89,0.7,0.76,–,0.45,–
Nc1ccc(/N=N/c2ccccc2)c(N)n1 [Phenazopyridine HCl],2.41,0.28,0.42,-2.82,1.88,-2.56,0.47,0.02,-2.46,-2.74,0.92,-1.56,0.39,-1.7,–,-0.54,–
CO/N=C(\C(=O)N[C@@H]1C(=O)N2C(C(=O)O)=C(COC(C)=O)CS[C@H]12)c1csc(N)n1 [Cefotaxime sodium],–,0.24,-0.14,–,-0.66,0.37,–,–,-0.11,0.17,-0.46,0.33,0,-0.16,0.05,0.47,12.36 ± 0.028
Cc1cc2c(s1)Nc1ccccc1N=C2N1CCN(C)CC1 [Olanzapine],0.17,0.84,-0.11,-0.29,-0.12,-0.6,–,0.2,0.19,0.07,-0.15,0.07,-0.05,-0.5,–,–,12.5 ± 0.2
CC1(C)S[C@@H]2[C@H](NC(=O)COc3ccccc3)C(=O)N2[C@H]1C(=O)O [Penicillin V potassium salt],0.29,0.91,-1.58,0.95,-1.14,-0.1,0.22,0.44,0.49,0.57,-0.72,-0.94,-0.74,-0.23,–,-1.08,–
